Giardia FBPA inh – qHTS Assay for Inhibitors of Fructose-1,6-bisphosphate Aldolase from Giardia Lamblia. purified Giardia FBPA. A8B2U2. hit rate 0.71% among 290,000. AID 2451, 2010. Potency, µM (doses to about 59.6 µM), for the others: top-dose activity, negative = inhibition, actives largely listed as inhibitors; active = well fitted inhibition curve with a large enough effect; inconclusive = small, poorly fitted or top-dose-only effect, or effect the other way; also: nearly all actives have a fitted effect of over 55% in size
Target sequence (A8B2U2 whole entry, looked up): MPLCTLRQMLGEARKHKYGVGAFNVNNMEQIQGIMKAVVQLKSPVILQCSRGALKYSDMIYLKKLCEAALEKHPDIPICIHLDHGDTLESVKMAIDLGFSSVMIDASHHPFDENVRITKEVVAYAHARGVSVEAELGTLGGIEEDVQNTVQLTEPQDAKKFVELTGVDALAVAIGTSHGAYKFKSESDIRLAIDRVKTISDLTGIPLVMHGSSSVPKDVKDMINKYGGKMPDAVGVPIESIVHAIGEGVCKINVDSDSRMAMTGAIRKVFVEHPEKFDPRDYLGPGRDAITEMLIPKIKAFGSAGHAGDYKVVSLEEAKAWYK
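Giardia FBPA (40 nM reagent) was preincubated 10 min at RT with compound (up to 57.5 uM final), then substrate plus GAPDH/TPI/NAD/arsenate coupling system with diaphorase/resazurin was added; resorufin fluorescence (525/598 nm) was read after 20 min.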
VACV mCherry inh – qHTS for Stage-Specific Inhibitors of Vaccinia Orthopoxvirus: mCherry Reporter Primary qHTS; Vaccinia virus mCherry reporter infection, fluorescence; Potency, µM (top dose mostly 36.5 µM), for inactives: at the top dose activity change, negative = inhibition, usual class: inhibitors; hit rate 0.63% among 310,000; calls by dose curve; tested in A549 cells; also: nearly all actives have a fitted effect of over 35% in size
FMDV antiviral – High Throughput Screening for Foot and Mouth Disease Virus Antivirals | AID 1159524, 2015 | Potency, µM (titrated, usually from 57.9 µM), inactives show at the top dose activity change, negative = inhibition, usual class: inhibitors | FMDV antiviral cell-based qHTS | hit rate 1.2% among 410,000; calls by dose curve; tested in HEK293T cells; also: read-out not given here; nearly all actives have a fitted effect of over 45% in size
VACV Venus inh – qHTS for Stage-Specific Inhibitors of Vaccinia Orthopoxvirus: Venus Reporter Primary qHTS; Vaccinia virus Venus reporter expression, fluorescence; Potency, µM (top dose mostly 36.5 µM), for the others: top-dose activity change, negative = inhibition, usual class: inhibitors; hit rate 0.46% among 330,000; AID 720580, 2013; calls by dose curve; tested in A549 cells; also: nearly all actives have a fitted effect of over 30% in size
The depositor's hits bear a star; i = inactive; ? = inconclusive; / = no result shown; ! = repeats disagree; [ ] = dose if it differs, or a comment. Only some compounds are listed: those with a hit (about 2.2% of all), similar ones and a draw of the others. % is scaled to controls: 0 for no effect and ±100 for the full control effect; potency is read from the fitted curve at half-maximal effect.

SMILES	Giardia FBPA inh	VACV mCherry inh	FMDV antiviral	VACV Venus inh
Oc1cc(-c2cccs2)cc2c1OCCN(Cc1cn[nH]c1-c1ccc(Cl)cc1)C2	/	-0.5%	1.2%	-11.5%
CC1=NN(c2ccc(C)c(C)c2)C(=O)/C1=C\C=C\c1ccc([N+](=O)[O-])o1	-12.5%	i	12.6µM*	-2.1%
Cc1sc2ncnc(N3CCC(C(=O)N(C)CC(=O)Nc4ccccc4Cl)CC3)c2c1C	10.0%	-24.0%	22.4µM*	-27.8%
O=C(O)c1ccc(N/N=C/c2ccc3c(c2)OCO3)cc1	16.2%	-17.1%	25.1µM*	-11.9%
Cn1c(C(=O)NCc2ccccc2)cc2oc3ccccc3c21	-7.9%	5.01µM*	41.2%	-7.1%
O=C(/C=C/c1ccccn1)NCC1Cc2cccc(-c3ncccn3)c2O1 (configuration not stated)	/	-0.4%	-13.4%	-15.8%
CC(=O)N1CCC[C@H]1C(=O)NCC1Cc2cc(-c3cccc(OC(F)(F)F)c3)ccc2O1 (some centres not stated)	/	-0.6%	-7.3%	-25.2%
O=C(CSc1nc2cc([N+](=O)[O-])ccc2n1-c1ccccc1)NCc1ccc2c(c1)OCO2	7.92µM*	i	-23.1%	-3.7%
COc1ccc(CN(C)Cc2nc(Cc3cccc(F)c3)no2)c2cccnc12	-2.6%	?	10µM*	?
S=C(NCCCc1cnc[nH]1)NCCCN(Cc1ccc(Cl)cc1)c1ncc(Br)cn1	/	-25.0%	/	?
CCCS(=O)(=O)NCc1c(C)ncc2c1CCN(C(=O)/C=C/c1ccccc1)C2	/	-15.7%	-8.9%	-7.1%
C=C1C=C(C(F)F)n2ncc(C(=O)N3CCCCC3)c2N1	/	-0.6%	/	-11.1%
O=C(Nc1ccc(-c2nc3ccccc3o2)c(O)c1)c1cc(-n2cnnc2)ccc1Cl	3.3%	/	12.6µM*	/
Fc1ccccc1-c1ccc(-c2nc3ccc(Cl)cn3c2Nc2ccc(Cl)cc2)o1	/	-14.2%	/	1.5%
Cc1cnc(-n2ncc(C(=O)NCCc3ccncc3)c2-c2cccs2)nc1-c1ccc(F)cc1	/	-3.4%	-6.2%	-19.2%
CC1(C)CCC(=NNC(N)=S)CC1	/	11.2µM*	-5.5%	?
CN(C)c1ccc(/C=N\Nc2ccc([N+](=O)[O-])cc2[N+](=O)[O-])cc1Br	/	24.9%	/	-7.2%
O=[N+]([O-])c1ccc(Sc2nnnn2-c2ccccc2)nc1	-0.4%	-25.8%	22.4µM*	-22.4%
COC(=O)[C@H](C)N(Cc1ccc(Cl)c(Cl)c1)S(=O)(=O)CCN1CCN(c2ccccc2)CC1	/	14.1µM*	?	?
CCCCC(=O)NC(c1cccc([N+](=O)[O-])c1)c1c(OC(C)=O)ccc2ccccc12 (configuration not stated)	-7.9%	28.2µM*	?	?
COc1ccc(Nc2nc(N)c([N+](=O)[O-])c(N3CCCC3)n2)cc1	-1.7%	/	0.0%	/
N#Cc1ccc(NC(=O)CCc2ccc(S(=O)(=O)N3CCOCC3)cc2)cc1	2.7%	/	28.2µM*	/
Cc1ccc(C(=O)CN2C(=O)c3ccccc3S2(=O)=O)cc1	1.9%	0.0%	14.1µM*	-8.0%
COC(=O)C1=C(C)N(Cc2ccc(C)cc2)C(=O)/C1=C\c1ccc(O)c(OC)c1	-27.3%	/	?	?
COc1ccc(CC(=O)Nc2cccc(-c3nnc(-c4ccccc4)o3)c2)cc1OC	0.7%	11.2µM*	/	?
SMILES	Giardia FBPA inh	VACV mCherry inh	FMDV antiviral	VACV Venus inh
N#C/C(=C\c1c(Oc2ccc(Cl)cc2)nc2ccccn2c1=O)C(=O)NC1CCS(=O)(=O)C1 (configuration not stated)	6.3%	-9.8%	20µM*	-8.8%
C=CC(=O)Nc1cccc(N(C)c2ccnc(Nc3ccc(N4CCN(C)CC4)cc3)n2)c1	/	?	?	4.47µM*
CC1O[C@@H](O[C@@H]2C(O)C[C@H](O[C@@H]3C(O)C[C@@H](OC4CC[C@@]5(C)C6CC(O)[C@@]7(C)C(C8=CC(=O)OC8)CC[C@@]7(O)C6CC[C@@H]5C4)OC3C)OC2C)CC(O)[C@H]1O (some centres not stated)	-0.8%	1µM*	?	1µM*
CCc1ccc(-c2nc3c(=O)n(C)c(=O)nc-3n(CC)n2)cc1	/	5.62µM*	/	11.2µM*
C=CCN=c1scc(-c2ccc(F)cc2)n1/N=C/c1ccccn1	-0.4%	-21.2%	-0.4%	-6.2%
Cc1ccc(-c2nc(CS(=O)CC(=O)N3CCN(c4ccc(F)cc4)CC3)c(C)o2)cc1 (configuration not stated)	/	-25.3%	?	-28.8%
COc1cc2ccc(=O)oc2c(O)c1O	25.1µM*	-12.8%	-28.6%	?
NC(N)=Nc1cc2ccccc2c2ccccc12	3.15µM*	/	/	/
COc1cc(/C=C/c2ccnc3ccccc23)cc(OC)c1OC	/	-17.3%	/	-23.3%
c1ccc(-c2cc3c(N4CCN(c5ccccc5)CC4)ncnc3s2)cc1	-0.5%	-14.4%	31.6µM*	-3.6%
COc1ccccc1NC(=O)Nc1nc(CC(=O)N2CCN(c3ccccc3)CC2)cs1	/	1µM*	?	-28.4%
Cc1csc(C)[n+]1CCC1CCCCC1	/	-21.6%	/	?
O=C(NCCc1nc2ccccc2n1CCCOc1ccccc1Cl)C1CCCCC1	/	-25.7%	/	?
C=CCn1c(=O)n(C2OC(CO)C(O)C2O)c2nc(N)[nH]c(=O)c21 (configuration not stated)	2.1%	/	/	/
Cc1cc(C)n(-c2ccc(C(=O)OC(C)C(=O)Nc3ccc(C(N)=O)cc3)cc2)n1 (configuration not stated)	/	-20.0%	35.5µM*	-12.9%
Cc1ccc(S(=O)(=O)/N=C2/C=C(Sc3ncn[nH]3)C(=O)c3ccccc32)c(C)c1	1.58µM*	/	/	/
Cc1nc(-c2ccccc2)sc1C(=O)/C=C/c1ccc(Cl)cc1	2.7%	/	25.1µM*	-5.1%
Cc1nnc(NC(=O)c2cccc(S(=O)(=O)N3CCN(C)CC3)c2)s1	/	-12.9%	-1.5%	-6.4%
CCOC(=O)C1OC1C(=O)N[C@@H](CC(C)C)C(=O)NCCC(C)C (some centres not stated)	0.2%	/	/	/
c1ccc2c(c1)CCN(c1nc3cc4c(cc3s1)OCCO4)C2	?	/	7.94µM*	/
O=C(c1cccnc1)C1CCCN(Cc2ccc3c(c2)CN(C(=O)c2cn4ccccc4n2)CCO3)C1 (configuration not stated)	/	-12.6%	-11.7%	-2.4%
O=C(Nc1ccccn1)c1onc2c1CCCC2	-3.9%	i	14.1µM*	-13.7%
COc1ccc(CNC(=O)c2cnn(-c3ncc4c(n3)-c3ccccc3CC4)c2C)cc1OC	/	-24.7%	33.9%	-10.8%
CCSc1nnc(C(C)NS(=O)(=O)c2cccc(Cl)c2C)n1C (configuration not stated)	/	-1.5%	0.4%	0.5%
COc1cc(OC)cc(-c2cc3nc(C)c(CCC(=O)NC(C)CCc4ccco4)c(C)n3n2)c1 (configuration not stated)	-8.3%	/	?	/
SMILES	Giardia FBPA inh	VACV mCherry inh	FMDV antiviral	VACV Venus inh
COc1ccccc1-c1nc2cc(C(=O)NC[C@H]3CCc4ccccc4O3)cc(NC(C)=O)c2n1C	/	-5.0%	-4.2%	6.8%
Cc1nc2ncccn2c1-c1csc(Nc2ccc(N(C)C)cc2)n1	-22.1%	?	?	?
CCc1ccc2c(c1)C1(C(=O)N2)N2CCCC2C(C(=O)c2ccc3ccccc3c2)C12C(=O)Nc1ccccc12 (configuration not stated)	-10.2%	28.2µM*	-28.9%	12.6µM*
Cc1ccc(NN2C(=O)C=C(c3ccccc3)C2=O)cc1	-8.1%	-2.4%	20µM*	-17.4%
O=C(Oc1nsnc1N1CCCCC1)N1CCOCC1	-4.2%	14.1µM*	-9.7%	?
OC1(c2ccc(Cl)c(C(F)(F)F)c2)CCN(CCCC(c2ccc(F)cc2)c2ccc(F)cc2)CC1	-13.5%	/	/	/
C1=Nc2ccccc2/C1=C/c1c[nH]c2ccccc12	/	-17.1%	/	21.1%
